# Experimental data as given in PubChem BioAssay (NCI).
# The panel holds about 83,000 compounds, 20% with a hit somewhere; the sample as a whole holds those more often.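 The test compound was applied at a single concentration to cells in 96-well plates for 48 hours, and percent growth was recorded.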 A number with no mark means an inactive call. Activity calls are given as the source filed them. The calls were made as follows: active = growth percent below 10; inactive = the rest.
# Assays:
# Assay in all cases: NCI-60 one-dose screen, 48 h (100 = growth as untreated, 0 = no growth, -100 = all killed)
# Settings in all cases: 10 µM unless noted
# NCI-H23 lung = tested on: NCI-H23 lung
# NCI-H226 lung = tested on: NCI-H226 lung
# NCI-H322M lung = tested on: NCI-H322M lung
# HOP-62 NSCLC = tested on: HOP-62 NSCLC
# NCI-H460 lung = tested on: NCI-H460 lung
# HOP-92 NSCLC = tested on: HOP-92 NSCLC
# NCI-H522 lung = tested on: NCI-H522 lung
# A549/ATCC NSCLC = tested on: A549/ATCC NSCLC
# 786-0 renal = tested on: 786-0 renal
# COLO 205 colon = tested on: COLO 205 colon
SMILES,growth (NCI-H23 lung) [%],growth (NCI-H226 lung) [%],growth (NCI-H322M lung) [%],growth (HOP-62 NSCLC) [%],growth (NCI-H460 lung),growth (HOP-92 NSCLC),growth (NCI-H522 lung),growth (A549/ATCC NSCLC) [%],growth (786-0 renal) [%],growth (COLO 205 colon)
O=C(Cn1cc(CSc2nc3ccccc3o2)nn1)Nc1ccc(F)cc1F,96,86.2,104,114,117%,114%,111%,113,119,127%
CCOC(=O)c1nn(-c2ccc(S(N)(=O)=O)cc2)c2nc(C)cc(=O)n12,98.5,104,102,102,109%,95%,100%,102,96.5,114%
O=c1[nH]c(-c2ccccc2)nc2sc3cc(O)ccc3c12,84.6,79.6,81.2,105,84.1%,94.8%,75.5%,81.6,79.3,110%
CCOC(=O)n1cc(-c2nonc2-c2cn(C(=O)OCC)c3ccc(Br)cc23)c2ccccc21,67.9,79.4,70,72.3,81.6%,63.2%,70.6%,74.4,90.6,84.2%
Nc1nc2ccc(-c3nc4ccc5[nH]ncc5c4c4c3CCCC4)cc2s1,100,112,101,101,107%,106%,86.8%,91.8,108,106%
N#Cc1nc(-c2ccccc2)oc1S(=O)(=O)N1CCN(c2ccccc2)CC1,74.9,87.2,95.6,104,97.8%,116%,58.6%,99.9,99.8,122%
O=C(Nc1ccc(Oc2cccc(Cl)c2)c(Cl)c1)c1cnccn1,46.1,64.1,47.9,41,15.7%,62%,12.5%,23.9,44.6,12.3%
CC(C)=CC(=O)OCC(=O)O[C@@H]1C[C@]2(C(C)C)O[C@@]1(C)[C@@H]1CC[C@@H](C)[C@H]1[C@@H]2OC(=O)/C=C/c1ccccc1,76,55.5,90.7,96.7,93.5%,61%,70.4%,83.4,66,106%
CCOC(=O)c1c(NC(=O)c2cccc(C(F)(F)F)c2)sc2c(CN(C)C)c(O)ccc12,93.1,101,70.9,96.7,2.61% (active),-1.17% (active),71.9%,60.8,12.1,19%
CCN(CC)S(=O)(=O)c1ccc(S(=O)(=O)N2CCC[C@@H](C(=O)N3CCN(c4nc(C(C)C)no4)CC3)C2)cc1,50,82.1,88.7,66.8,70.8%,77.1%,60.2%,67.1,89.6,102%
COc1ccc(CN2c3ccccc3Sc3ccccc32)cc1F,30.7,45.6,43,20.4,5.41% (active),50.4%,4.53% (active),21.9,22.5,-32.9% (active)
CC(=O)Oc1ccc(C)cc1C,103,107,108,105,115%,105%,101%,100,100,125%
Cc1ccc2c(Cn3cc(CSc4nc5ccccc5o4)nn3)cc(=O)oc2c1,96.1,110,104,105,110%,110%,97.6%,105,105,111%
C=C1C(=O)O[C@H]2[C@H]1CC/C(COC(=O)/C=C\C(=O)NCc1ccc(Cn3c(=O)sn(CCI)c3=O)cc1)=C\CC[C@@]1(C)O[C@@H]21,84.1,83,86.6,130,91.9%,46%,-84% (active),98.1,37.4,-32.8% (active)
